# Where “and” joins values, the source holds several entries; their conditions need not be identical. Equal values may be shown once. Values without a mark were called inactive. Inconclusive results are not listed. A call without a number means that no potency is given here. Calls of active or inactive are those of the source. Calls follow the shape of the dose curve; as a rule, active = well fitted curve in the direction sought with a large enough effect; inconclusive = small, poorly fitted or top-dose-only effect, or another doubt; inactive = no such curve, though single readings can be large; an effect the other way counts as inactive or inconclusive. *1 amine or outer side, *2 acyl side, *3 side chain or, on linkers, in order; H or OH if unused. Where a SMILES comes first, the peptide text is derived from it. [ ]: non-standard residue; d: D form. X7 = O=C([C@@H](CC(O)CCl)O[*:1])[*:2]; aIle = CC[C@@H](C)[C@H](N)C(=O)O; NMeV = CN[C@H](C(=O)O)C(C)C; NMeA = CN[C@@H](C)C(=O)O; βAla = NCCC(=O)O
# Columns and labels:
# [1] = P-glycoprotein substrates identified in KB-8-5-11 adenocarcinoma cell line, qHTS therapeutic library screen (AID 1346987); also: nearly all actives have a fitted effect of over 65% in size; also: potency is read from the fitted curve at half-maximal effect
# How it was run: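 Compounds are pinned in dose-response onto KB-8-5-11 cells (500 cells/well, colchicine-free medium) and left 72 h at 37 degree C. CellTiter-Glo luminescence then yields AC50 values.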
# [2] = Primary qHTS for inhibitors of nuclear receptor binding SET domain protein 2 (NSD2) in an isogenic RCH-ACV NSD2 p.E1099K mutant (9B) (AID 1645876); also: nearly all actives have a fitted effect of over 70% in size; also: potency is read from the fitted curve at half-maximal effect
# [3] = Primary qHTS for inhibitors of nuclear receptor binding SET domain protein 2 (NSD2) in an RCH-ACV wild type WT cells (2C) (AID 1645877); also: nearly all actives have a fitted effect of over 70% in size; also: potency is read from the fitted curve at half-maximal effect
# [4] = target: Glutathione peroxidase 1 (Homo sapiens) (UniProt P07203); test: Primary qHTS Assay for Inhibitors of Recombinant Selenoprotein Glutathione Peroxidase 1 (GPX1) (AID 1845191); also: nearly all actives have a fitted effect of over 65% in size
# How it was run: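 GPX1 10 nM, GR 100 nM, GSH 1 mM, NADPH 0.5 mM, CHP 0.5 mM (final). 30-min cpd preincubation, RT. Ex340/Em450 read t=0, t=15 min.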
# [5] = target: Phospholipid hydroperoxide glutathione peroxidase GPX4 (Homo sapiens) (UniProt P36969); test: Primary qHTS Assay for Inhibitors of Recombinant Selenoprotein Glutathione Peroxidase 4 (GPX4) (AID 1845192); also: nearly all actives have a fitted effect of over 65% in size
# How it was run: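 qHTS, GR-coupled: GPX4 200 nM + cpd 30 min RT → GSH 1 mM, NADPH 0.5 mM, GR 100 nM → CHP 0.5 mM start; fluor 340/450 at t0 and t15 min; no-enzyme wells as control.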
# [6] = target: Luciferin 4-monooxygenase (Photinus pyralis) (UniProt P08659); test: Primary firefly luciferase (FLuc) qHTS assay for identification of artifact compounds. (AID 1845220); details: outcome: dose series up to 54.1 µM unless noted; also: nearly all actives have a fitted effect of over 60% in size
# How it was run: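 In this counter-screen for luciferase artifacts, test compounds met substrate (10 uM each luciferin and ATP) before 10 nM enzyme started the reaction. Light output was measured 5 min later.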
# [7] = tested on: Nanoluciferase (engineered Oplophorus gracilirostris luciferase); test: Primary Nanoluciferase (NLuc) qHTS assay for identification of artifact compounds. (AID 1845222);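 also: NLuc secreted into diluted conditioned medium of S16 cells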
# How it was run: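 Using secreted nanoluciferase in S16 culture medium (0.22 um filtered, 1:55 dilution), compounds were preincubated 15 min at RT. Signal was generated with Nano-Glo reagent (1:100) over 5 min.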
# CRL-7250 = normal cell line; test: Cytotoxic Profiling of Annotated Libraries Using Quantitative High-Throughput Screening (AID 1296008); details: Five cell lines viability, CellTiter-Glo ATP luminescence, 48-72 h; max response: stronger effect = lower value; also: nearly all actives have a fitted effect of over 60% in size; also: potency is read from the fitted curve at half-maximal effect
# How it was run: (§1)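 Compounds were pin-transferred onto cells and incubated 48 or 72 hr at 37 degree Celsius, 95% humidity. CellTiter-Glo was added, plates sat 10 min at room temperature, then ATP-coupled luminescence was imaged as the viability read-out.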
# HEK293 = test: as above; details: Five cell lines viability, CellTiter-Glo ATP luminescence, 48-72 h; max response: stronger effect = lower value
# How it was run: as §1
# HaCat = test: as above; details: Five cell lines viability, CellTiter-Glo ATP luminescence, 48-72 h; max response: stronger effect = lower value
# How it was run: as §1
# NIH3T3 = test: as above; details: Five cell lines viability, CellTiter-Glo ATP luminescence, 48-72 h; max response: stronger effect = lower value
# How it was run: as §1
# C33A = test: Primary qHTS to identify gynecologic anti-cancer compounds using libraries of approved drugs and bioactive compounds (AID 1345084); details: Gynecologic cancer cell panel viability, ATPlite luminescence, 48 h; series mostly up to 57.5 µM; also: nearly all actives have a fitted effect of over 55% in size; also: potency is read from the fitted curve at half-maximal effect
# How it was run: (§2)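 Measured: luminescence after ATPlite addition (15 min, RT). Exposure: 48 h, 37 C, 5% CO2.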
# CASKI = test: as above; details: Gynecologic cancer cell panel viability, ATPlite luminescence, 48 h; series mostly up to 57.5 µM
# How it was run: as §2
# Es-2 = test: as above; details: Gynecologic cancer cell panel viability, ATPlite luminescence, 48 h; series mostly up to 57.5 µM
# How it was run: as §2
# HeLa = test: as above; details: Gynecologic cancer cell panel viability, ATPlite luminescence, 48 h; series mostly up to 57.5 µM
# How it was run: as §2
# Hek293T = test: as above; details: Gynecologic cancer cell panel viability, ATPlite luminescence, 48 h, control line for the selectivity index; series mostly up to 57.5 µM
# How it was run: as §2
# OV90 = test: as above; details: Gynecologic cancer cell panel viability, ATPlite luminescence, 48 h; series mostly up to 57.5 µM
# How it was run: as §2
# PA-1 = test: as above; details: Gynecologic cancer cell panel viability, ATPlite luminescence, 48 h; series mostly up to 57.5 µM
# How it was run: as §2
# Tov-21-G = test: as above; details: Gynecologic cancer cell panel viability, ATPlite luminescence, 48 h; series mostly up to 57.5 µM
# How it was run: as §2
# Tov112D = test: as above; details: Gynecologic cancer cell panel viability, ATPlite luminescence, 48 h; series mostly up to 57.5 µM
# How it was run: as §2
# Chain of Phospholipid hydroperoxide glutathione peroxidase GPX4 (Homo sapiens) (P36969 whole entry, looked up): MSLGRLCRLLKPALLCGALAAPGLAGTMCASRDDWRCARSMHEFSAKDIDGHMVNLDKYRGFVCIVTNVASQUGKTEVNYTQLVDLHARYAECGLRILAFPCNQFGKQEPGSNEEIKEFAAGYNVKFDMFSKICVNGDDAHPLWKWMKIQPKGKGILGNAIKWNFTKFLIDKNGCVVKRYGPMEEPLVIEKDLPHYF
# Chain of Glutathione peroxidase 1 (Homo sapiens) (P07203 whole entry, looked up): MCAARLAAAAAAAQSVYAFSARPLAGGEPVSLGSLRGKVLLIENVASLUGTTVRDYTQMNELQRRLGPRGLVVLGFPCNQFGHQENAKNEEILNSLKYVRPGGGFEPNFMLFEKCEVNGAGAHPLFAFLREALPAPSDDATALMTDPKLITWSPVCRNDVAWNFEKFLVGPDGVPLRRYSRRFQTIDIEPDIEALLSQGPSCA
compound,measurement,setting,value
N#CC(O[C@@H]1O[C@H](CO)[C@@H](O)[C@H](O)[C@H]1O)c1ccccc1 (stereo partly drawn),Potency,[1],inactive
same,Potency,[2],inactive
same,Potency,[3],inactive
same,Potency,[4],inactive
same,Potency,[5],inactive
same,outcome,[6],inactive
same,Potency,[7],inactive
same,outcome,CRL-7250,inactive
same,max response,HEK293,-8.76%
same,max response,HaCat,-12%
same,max response,NIH3T3,1.1%
same,Potency,C33A,inactive
same,Potency,CASKI,inactive
same,Potency,Es-2,inactive
same,Potency,HeLa,inactive
same,Potency,Hek293T,inactive
same,Potency,OV90,inactive
same,Potency,PA-1,inactive
same,Potency,Tov-21-G,inactive
same,Potency,Tov112D,inactive
CC[C@@H](C)[C@@H]1NC(=O)[C@@H]2CCCN2C(=O)[C@@H](CC(O)CCl)OC(=O)CCNC(=O)[C@H](C)N(C)C(=O)[C@H](C(C)C)N(C)C1=O (stereo partly drawn) (cyclo([NMeA][βAla][X7]P[aIle][NMeV])),Potency,[1],inactive
same,Potency,[2],608 nM (active)
same,Potency,[3],483 nM (active)
same,Potency,[4],inactive
same,Potency,[5],inactive
same,outcome,[6],inactive [at 25.7 µM]
same,Potency,[7],inactive
same,Potency,CRL-7250,0.968 µM (active)
same,Potency,HEK293,0.685 µM (active)
same,max response,HaCat,-21.3%
same,Potency,NIH3T3,2.43 µM (active)
same,Potency,C33A,4.47 µM (active)
same,Potency,CASKI,inactive
same,Potency,Es-2,4.47 µM (active)
same,Potency,OV90,0.447 µM (active)
same,Potency,PA-1,1 µM (active)
same,Potency,Tov-21-G,inactive
same,Potency,Tov112D,3.55 µM (active)
COC1C(O)C(C)OC(OC2C(CO)O[C@@H](O[C@@H]3CC4CCC5C(CC[C@]6(C)[C@@H](C7=CC(=O)OC7)CC[C@]56O)[C@@]4(C)[C@H](OC(C)=O)C3)C(O)C2O)C1O (stereo partly drawn),Potency,[1],2.73 µM (active)
same,Potency,[2],2160 nM (active)
same,Potency,[3],2420 nM (active)
same,Potency,[4],inactive
same,Potency,[5],inactive
same,outcome,[6],inactive [at 25.7 µM]
same,Potency,[7],inactive
same,Potency,CRL-7250,2.17 µM (active)
same,Potency,HEK293,2.43 µM (active)
same,Potency,HaCat,4.32 µM (active)
same,outcome,NIH3T3,inactive
same,Potency,C33A,3.55 µM (active)
same,Potency,Es-2,6.31 µM (active)
same,Potency,HeLa,10 µM (active)
same,Potency,Hek293T,3.55 µM (active)
same,Potency,OV90,inactive
same,Potency,Tov-21-G,3.55 µM (active)
same,Potency,Tov112D,2.82 µM (active)
CN1C2CCC1CC(OC(=O)N1Cc3ccccc3NC1=O)C2 (stereo not drawn),Potency,[1],inactive
same,Potency,[2],inactive
same,Potency,[3],inactive
same,Potency,[4],inactive
same,Potency,[5],inactive
same,outcome,[6],inactive
same,Potency,[7],inactive
same,outcome,CRL-7250,inactive
same,max response,HEK293,0.771%
same,max response,HaCat,2.89%
same,max response,NIH3T3,-1.26%
same,Potency,C33A,inactive
same,Potency,CASKI,inactive
same,Potency,Es-2,inactive
same,Potency,HeLa,inactive
same,Potency,Hek293T,inactive
same,Potency,OV90,inactive
same,Potency,PA-1,inactive
same,Potency,Tov-21-G,inactive
same,Potency,Tov112D,inactive
CCC(C)(O)C1(C(=O)O)COC(=O)C1 (stereo not drawn),Potency,[1],inactive
same,Potency,[2],inactive
same,Potency,[3],inactive
same,Potency,[4],inactive
same,Potency,[5],inactive
same,outcome,[6],inactive [at 86.2 µM]
same,Potency,[7],inactive
same,max response,CRL-7250,-3.51%
same,max response,HEK293,0.689%
same,outcome,HaCat,inactive
same,max response,NIH3T3,-1.83%
same,Potency,C33A,inactive
same,Potency,CASKI,inactive
same,Potency,Es-2,inactive
same,Potency,HeLa,inactive
same,Potency,Hek293T,inactive
same,Potency,OV90,inactive
same,Potency,PA-1,inactive
same,Potency,Tov-21-G,inactive
same,Potency,Tov112D,inactive
C[C@H]1C/C=C/[C@H]2[C@@H]3O[C@]3(C)[C@@H](C)[C@H]3[C@H](Cc4ccccc4)NC(=O)[C@]32OC(=O)O/C=C/[C@@](C)(O)C1=O,Potency,[1],2.24 µM (active)
same,Potency,[2],632 nM (active)
same,Potency,[3],502 nM (active)
same,Potency,[4],inactive
same,Potency,[5],inactive
same,outcome,[6],inactive [at 25.7 µM]
same,Potency,[7],inactive
same,Potency,CRL-7250,0.632 µM (active)
same,Potency,HEK293,0.399 µM (active)
same,Potency,HaCat,0.796 µM (active)
same,Potency,C33A,inactive
same,Potency,CASKI,inactive
same,Potency,Es-2,inactive
same,Potency,OV90,inactive
same,Potency,PA-1,2.51 µM (active)
same,Potency,Tov112D,3.16 µM (active)
CCC1=CC2CN3CCc4c([nH]c5ccccc45)[C@@](C(=O)OC)(C2)[C@@H]13,Potency,[4],inactive
same,outcome,[6],inactive
same,Potency,[7],inactive
same,max response,CRL-7250,-21.4%
same,max response,HEK293,-6.65%
same,max response,HaCat,-7.15%
same,Potency,C33A,inactive
same,Potency,CASKI,inactive
same,Potency,Es-2,inactive
same,Potency,HeLa,inactive
same,Potency,Hek293T,inactive
same,Potency,OV90,inactive
same,Potency,PA-1,inactive
same,Potency,Tov-21-G,inactive
same,Potency,Tov112D,inactive
Cc1sc2c(c1C)C(c1ccc(Cl)cc1)=N[C@@H](CC(N)=O)c1nnc(C)n1-2,Potency,[2],64.9 nM (active) and 132 nM (active)
same,Potency,[3],51.5 nM (active) and 148 nM (active)
same,Potency,[4],inactive
same,Potency,[5],inactive
same,outcome,[6],inactive
same,Potency,[7],inactive
same,Potency,CRL-7250,0.366 µM (active)
same,Potency,HEK293,0.259 µM (active)
same,max response,HaCat,-29.9%
same,Potency,C33A,inactive
same,Potency,CASKI,inactive
COc1cc(O)c2c(c1)/C=C/C[C@@H](O)[C@@H](O)C(=O)CCC[C@H](C)OC2=O,Potency,[1],inactive
same,Potency,[4],inactive
same,Potency,[5],inactive
same,outcome,[6],inactive
same,Potency,[7],inactive
same,Potency,CRL-7250,14.3 µM (active)
same,max response,HEK293,0.301%
same,max response,HaCat,-18.3%
same,max response,NIH3T3,-5.04%
same,Potency,C33A,inactive
same,Potency,CASKI,inactive
same,Potency,Es-2,inactive
same,Potency,HeLa,inactive
same,Potency,Hek293T,inactive
same,Potency,OV90,inactive
same,Potency,PA-1,inactive
same,Potency,Tov-21-G,inactive
same,Potency,Tov112D,inactive
CCC1NC(=O)C2C(Cl)C(Cl)CN2C(=O)C(CC)NC(=O)CC(c2ccccc2)NC(=O)C(CO)NC1=O (stereo not drawn),Potency,[1],inactive
same,Potency,[4],inactive
same,Potency,[5],inactive
same,outcome,[6],inactive
same,Potency,[7],inactive
same,max response,CRL-7250,2.35%
same,max response,HEK293,-1.56%
same,outcome,HaCat,inactive
same,outcome,NIH3T3,inactive
same,Potency,C33A,inactive
same,Potency,CASKI,inactive
same,Potency,Es-2,inactive
same,Potency,HeLa,inactive
same,Potency,Hek293T,inactive
same,Potency,OV90,inactive
same,Potency,PA-1,inactive
same,Potency,Tov112D,inactive

# From PubChem BioAssay (NCATS)
